Source: PubChem (several laboratories)
An excerpt weighted towards active compounds, which were near 4% of everything screened.
DUSP3 inh: VHR1 phosphatase inhibitors, primary screen, biochemical, absorbance, uHTS; recombinant VHR phosphatase, pNPP absorbance; inhibition, % at 13.3 µM; 290,000 tested, 0.52% active; AID 1654, 2009; in the data active = inhibition above about 50%
Autofluor counter: flagged as autofluorescent in microsphere protease counterscreen; compound autofluorescence counterscreen, microsphere flow cytometry; stronger effect = higher value; fluorescence intensity (concentration not given with the values); 360,000 tested, 3.1% active; AID 624483; in the data active = fluorescence intensity above about 16000; inconclusive = no clear call, values can overlap the other calls
MazF activator: activators of E. coli MazEF toxin-antitoxin RNase, primary screen, biochemical, fluorescence, uHTS. Endoribonuclease toxin MazF (Escherichia coli (strain K12)), P0AE70. FAM/BHQ RNA-DNA oligo cleavage fluorescence, 5 h. activation, % at 20 µM. 350,000 tested, 0.32% active. AID 504720, 2011; in the data active = activation above about 50%
Anthrax LF inh2: Bacillus anthracis LF protease inhibitors, primary screen, biochemical, multiplex microsphere, MLPCN library; multiplex microsphere protease cleavage assay; Lethal factor (Bacillus anthracis), P15917; AID 588501, 2011; 360,000 tested, 0.12% active; inhibition, % at 10 µM
Target sequence (P15917 whole entry, looked up): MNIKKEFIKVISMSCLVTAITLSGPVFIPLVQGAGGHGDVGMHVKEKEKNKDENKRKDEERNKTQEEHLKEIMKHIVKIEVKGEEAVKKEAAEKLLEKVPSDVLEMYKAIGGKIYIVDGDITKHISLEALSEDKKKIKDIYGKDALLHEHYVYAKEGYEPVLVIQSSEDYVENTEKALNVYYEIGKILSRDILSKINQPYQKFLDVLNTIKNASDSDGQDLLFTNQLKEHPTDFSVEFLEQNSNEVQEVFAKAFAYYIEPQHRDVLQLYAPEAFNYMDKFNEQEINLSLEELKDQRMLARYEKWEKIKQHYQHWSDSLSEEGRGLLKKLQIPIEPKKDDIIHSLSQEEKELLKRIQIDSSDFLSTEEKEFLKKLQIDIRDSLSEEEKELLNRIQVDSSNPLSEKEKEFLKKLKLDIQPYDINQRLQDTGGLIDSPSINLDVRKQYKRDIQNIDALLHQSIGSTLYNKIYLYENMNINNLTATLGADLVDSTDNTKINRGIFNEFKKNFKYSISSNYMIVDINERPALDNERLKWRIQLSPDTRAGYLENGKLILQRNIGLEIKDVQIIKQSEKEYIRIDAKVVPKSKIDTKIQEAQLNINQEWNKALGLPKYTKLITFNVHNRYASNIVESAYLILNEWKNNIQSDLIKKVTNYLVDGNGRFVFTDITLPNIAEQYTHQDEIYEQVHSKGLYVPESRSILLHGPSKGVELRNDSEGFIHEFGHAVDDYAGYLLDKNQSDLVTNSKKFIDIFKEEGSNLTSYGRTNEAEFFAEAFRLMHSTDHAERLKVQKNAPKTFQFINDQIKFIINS
BoNT-A LC inh2: BoNT/A light chain protease inhibitors, primary screen, biochemical, flow cytometry, MLPCN library. Botulinum neurotoxin type A light chain protease (Clostridium botulinum A str. ATCC 3502). multiplex microsphere protease substrate cleavage. inhibition, % at 10 µM. 360,000 tested, 0.17% active
BoNT F protease: BoNT/F light chain protease inhibitors, primary screen, biochemical, flow cytometry, MLPCN library | Multiplex microsphere protease cleavage assay | inhibition, % at 10 µM | 360,000 tested, 0.22% active; in the data active = inhibition above about 35%, passing the limit was not always enough; inconclusive = no clear call, values can overlap the other calls
Hits are given with their value; i = inactive; ? = inconclusive; nt = no result given; ! = not active in a repeat. Rule as the data show it, unless noted: active = inhibition above about 30%; inconclusive = no clear call, values can overlap the other calls; inactive = below that.

SMILES	DUSP3 inh	Autofluor counter	MazF activator	Anthrax LF inh2	BoNT-A LC inh2	BoNT F protease
CCCN(C(=O)COC(=O)c1cc(CC)c(C)s1)c1c(N)n(Cc2ccccc2)c(=O)[nH]c1=O	nt	i	i	i	i	i
CC(=O)O[C@@]12CO[C@@H]1C[C@@H](O)[C@@]1(C)C(=O)[C@H](O)C3=C(C)[C@@H](OC(=O)[C@H](O)[C@@H](NC(=O)c4ccccc4)c4ccccc4)C[C@@](O)([C@@H](OC(=O)c4ccccc4)C12)C3(C)C (some centres undefined)	i	i	i	i	i	i
CCOc1ccc(NC(=O)C(c2ccccn2)N(C(=O)CCl)c2ccc(F)cc2)cc1 (centres undefined)	i	i	i	i	i	i
CC(C)C(=O)Nc1cc(C(F)(F)F)ccc1-n1ccnc1	i	i	i	i	i	i
COc1cc(OC)c(-c2nn3c(C4CCCCC4)nnc3s2)cc1OC	i	i	i	i	i	i
COc1ccc(N2CCN(C(=O)CSc3ncccc3-c3nc4ccccc4[nH]3)CC2)cc1	i	20130	i	i	i	i
CCCCN(C)S(=O)(=O)c1cc2c3c(c1)CCC(=O)N3CCC2	55.7	i	i	i	i	i
O=c1c2ccccc2[nH]c(=S)n1CCN1CCCC1	i	i	i	i	i	i
c1ccc2c(N3CCNCC3)cccc2c1	nt	i	i	i	i	i
CCCCCCNC(=O)C(C#N)c1nc2ccccc2nc1N1CCOCC1 (centres undefined)	i	i	577.4	i	i	i
CN1CCN(Cc2c(O)ccc3c(-c4ccccc4)cc(=O)oc23)CC1	i	23428	i	i	?	i
O=C(Nc1ccc(C(=O)N2CCCC2)cc1)c1ccccc1F	i	16849	i	i	i	i
Cc1csc(Sc2ccc([N+](=O)[O-])cc2C(=O)OCC(=O)NC2CCCC(C)C2C)n1 (centres undefined)	i	16483	i	i	i	i
CC(=O)Nc1ccc(S(=O)(=O)NCc2ccc3[nH]c(C)cc3c2)cc1	i	i	i	i	53	i
O=C(c1ccccc1F)N1CCN(c2ccccc2)CC1	i	19300	i	i	i	i
CC(=O)N1CCN(CC(=O)Nc2cc([N+](=O)[O-])ccc2Cl)CC1	i	i	i	i	i	i
N#C/C(=C/c1ccc(-c2cc(C(=O)O)cc(C(=O)O)c2)o1)c1nc2ccccc2s1	i	nt	nt	nt	nt	nt
CSCC[C@H](NC(=O)OC(C)(C)C)c1nnc(SCC(N)=O)o1	i	i	i	i	i	i
O=C(NCc1ccccc1)c1cc(C2CCCN(C(=O)CCCc3ccccc3)C2)on1 (centres undefined)	nt	i	nt	i	i	i
CCN1C(=O)[C@@H]2[C@H](C1=O)[C@@H]1C(=O)Nc3ccccc3C(=O)N1[C@@H]2c1cccc(OC)c1	nt	i	i	i	i	i
Cc1noc(C)c1CC(=O)N1CCCC(C(=O)c2ccc(C(C)(C)C)cc2)C1 (centres undefined)	i	i	i	i	i	i
CC(NC(=O)c1ccc(CS(=O)(=O)c2ccc(Cl)cc2)o1)c1ccc2c(c1)OCCO2 (centres undefined)	i	20032	i	i	i	i
C=CCNC(=S)/N=c1/scc(C)n1C	i	i	i	i	i	i
COc1ccc(C(=O)Nc2c(Cl)cc(Cl)cc2C(=O)NCCN2CCOCC2)cc1	i	21881	i	i	?	i
Cc1c(Br)cc(-c2nnco2)cc1Br	i	23447	i	i	i	i
SMILES	DUSP3 inh	Autofluor counter	MazF activator	Anthrax LF inh2	BoNT-A LC inh2	BoNT F protease
N#Cc1c(NC(=O)c2ccccc2Cl)n(Cc2ccccc2)c2nc3ccccc3nc12	i	i	i	i	31.3	i
Cc1nc2ccc(NC(=S)N3CCOCC3)cc2nc1C	i	i	i	i	i	i
N#CC(C(=O)NCCc1ccccc1)c1nc2ccccc2nc1N1CCCCC1 (centres undefined)	i	i	150.2	i	i	i
O=C(NCCc1ccc(F)cc1)Nc1ccc([N+](=O)[O-])cc1	i	i	i	i	i	i
c1ccc(COc2cccc(CN3CCN(c4ccccn4)CC3)c2)cc1	i	20483	i	i	i	i
O=C(O)c1ccc(COc2ccccc2Cl)cc1	i	i	i	i	i	i
O=C(Nc1ccc2c(c1)CCC2)C1COc2ccccc2O1 (centres undefined)	i	23530	i	i	i	i
Cc1ccccc1NC(=O)NCCCN1CCCC1	i	22559	i	i	?	i
O=c1nc(-c2ccccc2Cl)c2cc(F)ccc2[nH]1	i	i	i	i	i	51
Cc1nc2c([nH]c3ccc(Br)cc32)s1	i	20775	i	i	i	i
CCCN1CN(Cc2ccccc2)CC2=C1CC(C)(C)CC2=O	i	i	i	i	i	i
CCCC(=O)OCC(=O)Nc1ccc2[nH]c(=O)[nH]c2c1	i	i	i	i	i	i
O=C(Nc1ccc2c(c1)OCO2)c1ccc2c(c1)OCO2	i	i	i	i	i	i
Cc1nc(SCC(=O)c2c(C)[nH]c3ccccc23)c2c(=O)n(C)c(=O)n(CC(C)C)c2n1	i	nt	nt	nt	nt	nt
Cc1ccc(C(=O)NCC(=O)OCC(=O)NC(C)C2CC3CCC2C3)cc1 (centres undefined)	nt	?	i	i	i	i
CCOC(=O)NC(CC(=O)O)c1ccc(OC)c(OC)c1 (centres undefined)	i	16400	i	i	i	i
CCN(CC)S(=O)(=O)N1CCC(C(=O)NCCN2CCOCC2)CC1	i	22119	i	i	i	i
O=C1CSC(=S)N1N=Cc1c(O)ccc2ccccc12	nt	i	590	i	i	i
Cc1ccc(NC(=O)CCCn2nc(C)c3c(C)n(-c4ccccc4)nc3c2=O)cc1C	i	i	i	i	i	i
N/C(=N\OC(=O)Cc1ccccc1)c1cccnc1	i	20077	i	i	i	i
CCN1CCN(C(=O)c2ccc(CS(=O)(=O)Cc3ccccc3F)o2)CC1	i	25125	i	i	i	i
Cc1ccc(-c2cc(-c3ccccc3)nc(NN)n2)cc1	i	i	i	i	i	i
COc1cc(C2NC(=O)NC(C)=C2C(C)=O)ccc1O (centres undefined)	i	i	83	i	i	i
CCN(CC)C(=O)CSc1nnc([C@@H](NC(=O)OC(C)(C)C)C(C)C)o1	i	17771	i	i	i	i
COc1ccc(S(=O)(=O)NC(=O)C2(C)CCN2C(=O)C2(c3ccccc3)CC2)cc1 (centres undefined)	nt	i	nt	i	i	i
COc1[nH]c(/N=C/c2ccccc2)c(C#N)c1C#N	i	i	74	i	i	i
Cc1ccc(S(=O)(=O)N(CC(=O)N/N=C/c2ccco2)Cc2ccccc2)cc1	i	22458	i	i	?	i
Cc1csc(NC(=O)C2CCC(C)(C(=O)O)C2(C)C)n1 (centres undefined)	i	20359	i	i	i	i
Cc1ccc(-c2nnc(SCC(=O)NC3CCCC3)n2N)cc1	nt	i	i	i	i	i
O=C1C2CCCCC2C(=O)N1Cc1ccccc1 (centres undefined)	i	i	i	i	i	i
